Compound activity deposited in PubChem BioAssay by Broad Institute.
ID4 SMM: ID4 (human) binding; P47928; AID 624137; hit rate 1.2% among 31,000; small molecule microarray, Flag-ID4 binding, fluorescence F/B; calls only; call rule not given here;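 further: a binder raises fluorescence above local background on the spot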
Target sequence (P47928 whole entry, looked up): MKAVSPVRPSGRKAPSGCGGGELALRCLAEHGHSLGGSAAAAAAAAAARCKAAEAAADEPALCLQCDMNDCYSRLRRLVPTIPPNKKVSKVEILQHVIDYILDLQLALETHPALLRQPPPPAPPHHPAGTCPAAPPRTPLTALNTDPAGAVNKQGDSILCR
p53 PUMA act: re-activators of the mutant p53 pathway; SW480 PUMA-promoter luciferase, p53 mutant reactivation; activation, % at 9.98 µM; hit rate 1.5% among 28,000; in the data active means activation above about 52%; inconclusive means no clear call, values can overlap the other calls
Starred values were filed as active, the others as inactive; i = inactive; ? = inconclusive; nt = not tested or not shown; + = active, no number. Hits are enriched below; roughly 2.1% of the tested compounds scored in any of these assays.

SMILES	ID4 SMM	p53 PUMA act
CNC[C@@H]1Oc2ncc(C#Cc3cccc(OC)c3)cc2C(=O)N([C@@H](C)CO)C[C@@H]1C	i	nt
Cc1nnc(SCc2nc(N)nc(Nc3ccc4ccccc4c3)n2)s1	i	96.7*
O=C(CC1CC1)Nc1ccc2c(c1)[C@@H]1C[C@H](CC(=O)NC3CCCC3)O[C@H](CO)[C@@H]1O2	+	3.6
C[C@@H]1CN([C@@H](C)CO)S(=O)(=O)c2ccc(C#CCN(C)C)cc2O[C@H]1CN(C)C	i	nt
C[C@@H]1CN([C@@H](C)CO)C(=O)Cc2cc(NS(=O)(=O)c3cn(C)cn3)ccc2O[C@@H]1CN(C)Cc1ccc(C(F)(F)F)cc1	i	2.6
O=C(C[C@@H]1C=C[C@H](NS(=O)(=O)c2cccc(F)c2)[C@@H](CO)O1)N1CCCCC1	i	nt
C[C@H]1CN([C@@H](C)CO)C(=O)c2cc(-c3ccccc3F)cnc2O[C@@H]1CN(C)C(=O)C1CCC1	i	nt
Cc1cc(=O)oc2cc(OC(C)C(=O)Nc3sc4c(c3C(N)=O)CCCC4)ccc12 (stereo unspecified)	+	-2.0
O=C1c2ccccc2C(=O)N1C[C@@H]1CCCN(Cc2ccc(OCCO)cc2)C1	+	nt
CCCc1ccc(-c2cc(C(=O)NCc3cccnc3)c3ccccc3n2)cc1	i	105.5*
O=C(COc1ccccc1)Nc1ccc2oc(-c3ccccc3)nc2c1	i	68.5*
O=C(COc1ccc([N+](=O)[O-])cc1)Nc1cccc(O)c1	i	117.1*
Cc1ccc(N(C(C)C(=O)Nc2ccc(I)cc2)S(C)(=O)=O)cc1 (stereo unspecified)	i	15.6
C[C@@H]1CN([C@@H](C)CO)S(=O)(=O)c2ccc(C3=CCCC3)cc2O[C@H]1CN(C)C(=O)Nc1ccc2c(c1)OCO2	+	nt
COC(=O)c1cc(OC)c(OC)cc1NC(=O)CN1CCCCC1	i	18.4
COc1ccc2oc(-c3cccc(NC(=O)COc4ccc(Cl)cc4)c3)nc2c1	i	91.3*
Cc1ccccc1NC(=O)COc1ccc(-c2nc3sc4c(c3c(=O)[nH]2)CCCC4)cc1	i	7.6
O=C(c1ccccc1Cl)n1nc(-c2ccccc2)nc1NCc1ccco1	i	25.6
O=C(O)CCCCCCC(=O)Nc1ccc(C2CC(CSc3nc(-c4ccccc4)c(-c4ccccc4)o3)OC(c3ccccc3)O2)cc1 (stereo unspecified)	+	nt
CCOc1ccccc1OCC(=O)Nc1ccccc1C(=O)O	i	-12.5
CCn1c2ccccc2c2nnc(SCC(N)=O)nc21	i	-5.6
COc1ccc(NC(=O)c2ccc(OC(C)C(=O)Nc3ccccc3C(F)(F)F)cc2)cc1Cl (stereo unspecified)	i	-2.0
Cc1ccc(S(=O)(=O)N(C)C[C@H]2Oc3ccc(NC(=O)Nc4ccc(F)cc4)cc3C(=O)N([C@@H](C)CO)C[C@H]2C)cc1	nt	-7.6
C[C@H](CO)N1C[C@H](C)[C@H](CN(C)S(=O)(=O)c2ccccc2)Oc2ccc(NC(=O)CCC(F)(F)F)cc2CC1=O	i	-6.4
O=C(C[C@@H]1CC[C@H](NC(=O)C2CCC2)[C@@H](CO)O1)NCC1CC1	i	nt
SMILES	ID4 SMM	p53 PUMA act
COCC(=O)Nc1ccc2c(c1)[C@@H]1C[C@H](CC(=O)NC3CCCC3)O[C@@H](CO)[C@@H]1O2	i	-3.5
CCCn1c(SCC(=O)N2CCOCC2)nnc1-c1ccncc1	i	13.0
C=CCN1C(=O)/C(=C2\SC(N3CCCCC3)=NC2=O)c2ccccc21	i	68.1*
Cc1ccc(F)cc1S(=O)(=O)N1CCN(Cc2cccc(OCCO)c2)CC1	i	nt
CC1(C)CC(=O)c2c(O)cc(OCC(=O)c3ccc(Cl)c(Cl)c3)cc2O1	i	39.5
COc1cc2c(c(N)c1OC)C(=O)/C(=C/c1cc(C)c(O)c(C)c1)C2	nt	-1.7
Cc1ccc(S(=O)(=O)N2CCN(Cc3ccc(OCCO)cc3)CC2)cc1	i	nt
CC(=O)Nc1ccc(S(=O)(=O)Nc2cccc(-c3cn4ccc(C)cc4n3)c2)cc1	i	?
C[C@H]1CN([C@@H](C)CO)C(=O)c2cc(-c3ccccc3)cnc2O[C@@H]1CN(C)Cc1ccccc1	i	nt
COc1ccc(-n2c(SCC(=O)Nc3ccccc3OC)nc3sc4c(c3c2=O)CCCC4)cc1	i	-6.7
Cc1cc(SCC(=O)Nc2ccccc2)nc2c(C)cccc12	i	2.1
Cc1ccc2nc(-c3cccc(Br)c3)cc(C(=O)NCc3cccnc3)c2c1	i	57.5*
C[C@H]1CN([C@@H](C)CO)C(=O)c2ccccc2-c2ccccc2CO[C@H]1CN(C)C(=O)[C@H]1CCCN1C	i	nt
O=C(NCc1cccnc1)c1cc(-c2ccccc2)on1	i	42.8
Cc1sc2ncnc(SCC(=O)C(C)(C)C)c2c1C	i	59.9*
N#Cc1ccccc1OCCCCSc1ncccn1	i	101.8*
C[C@@H]1CN([C@H](C)CO)C(=O)c2cc(NS(=O)(=O)c3ccccc3)ccc2O[C@@H]1CN(C)C	i	-4.0
Cc1cccc(-c2nc3cc(NC(=O)COc4ccccc4)ccc3o2)c1	i	32.6
Cc1sc2ncnc(SCC(=O)c3ccc(Cl)c(Cl)c3)c2c1C	i	-2.9
COc1ccccc1-c1cnc2c(c1)C(=O)N([C@@H](C)CO)C[C@H](C)[C@H](CN(C)Cc1cccnc1)O2	i	nt
CC1(C)CC(=O)c2c(O)cc(OCC(=O)c3ccccc3)cc2O1	i	62.3*
COc1ccc(OCC(=O)Nc2cccc(-c3cnc4ccccc4n3)c2)cc1	i	91.6*
CNC[C@@H]1Oc2ccc(NS(C)(=O)=O)cc2C(=O)N([C@@H](C)CO)C[C@H]1C	+	8.0
C[C@H](CO)N1C[C@H](C)[C@@H](CN(C)Cc2ccc(F)cc2)Oc2ncc(-c3ccc(F)cc3)cc2C1=O	i	nt
Cc1cc(C(=O)NCc2ccco2)c2cc(F)ccc2n1	i	-3.7
SMILES	ID4 SMM	p53 PUMA act
O=C(COc1ccc([N+](=O)[O-])cc1)Nc1cccc(NC(=O)c2ccccc2Cl)c1	i	6.4
COc1ccc(OC)c(S(=O)(=O)N(C)CC(=O)Nc2ccc(F)c(Cl)c2)c1	i	-11.7
Cc1nc([N+](=O)[O-])c(Sc2nc3ccccc3[nH]2)n1Cc1ccccc1	i	65.6*
CC(=O)Nc1cccc(-c2nnc(SCC(=O)Nc3ccc(C(C)=O)cc3)n2C)c1	i	9.2
O=C(CN1C(=O)c2cccc3cccc1c23)Nc1ccccc1C(=O)N1CCCC1	i	-9.0
CCC(=O)Nc1cccc(NC(=O)COc2ccc3ccccc3c2)c1	i	93.9*
CC(C)C#Cc1cnc2c(c1)C(=O)N([C@H](C)CO)C[C@H](C)[C@H](CN(C)C(=O)Nc1cc(F)ccc1F)O2	nt	-1.8
COc1ccc(C(=O)CSc2nc3cc(C)c(C)cc3[nH]2)cc1	i	-7.5
CN/C(=C/[N+](=O)[O-])NCCSCc1csc(CN(C)C)n1	+	9.4
C[C@@H]1CCCCO[C@@H](CN(C)C(=O)c2ccccc2)[C@@H](C)CN([C@@H](C)CO)C(=O)c2cc(NC(=O)Nc3ccc(F)cc3)ccc2O1	i	-13.3
COc1ccc2nc(Sc3c([N+](=O)[O-])nc(C)n3Cc3ccccc3)[nH]c2c1	i	?
CNC[C@@H]1Oc2ccc(NS(C)(=O)=O)cc2CC(=O)N([C@@H](C)CO)C[C@H]1C	i	2.3
CC(=O)c1cccc(NC(=O)CSc2nc(-c3ccccc3)c(-c3ccccc3)o2)c1	i	-1.4
C[C@H]1CN([C@@H](C)CO)C(=O)CCCn2cc(nn2)CO[C@H]1CN(C)C(=O)Nc1ccc(C(C)(C)C)cc1	i	0.1
O=C1c2ccccc2C(=O)N1C[C@@H]1CCCN(Cc2cccc(OCCO)c2)C1	i	nt
